NPR2 activator = GC-B (human) receptor activation; P20594; HEK293-GC-B cells, CNP EC30, cGMP TR-FRET; 0% at EC30 CNP, 100% saturating CNP; activation, % at 10 µM; hit rate 0.11% among 370,000;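 active = activation at 10 µM reaching about 35% in either raw or pattern-adjusted values, limit read from the data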
NPR1 activator = GC-A (human) enzyme activation; AID 1671463; activation, % at 10 µM; HEK293 GC-A cells, cGMP TR-FRET, EC30 ANP; 0% at EC30 ANP, 100% saturating ANP; hit rate 0.14% among 370,000; in the data active = activation above about 40%
KLK7 zymogen act = activators of human kallikrein-7 zymogen. P49862. purified proKLK7, EDANS-DABCYL substrate fluorescence; 100% is mature enzyme control, 0% vehicle. activation, % at 7 µM. hit rate 0.9% among 370,000. AID 652039;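 active = activation above the mean of all tested compounds plus 3 SD, computed per campaign excluding outliers beyond control limits, cut at about 13% in these data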
Target sequence (P49862 whole entry, looked up): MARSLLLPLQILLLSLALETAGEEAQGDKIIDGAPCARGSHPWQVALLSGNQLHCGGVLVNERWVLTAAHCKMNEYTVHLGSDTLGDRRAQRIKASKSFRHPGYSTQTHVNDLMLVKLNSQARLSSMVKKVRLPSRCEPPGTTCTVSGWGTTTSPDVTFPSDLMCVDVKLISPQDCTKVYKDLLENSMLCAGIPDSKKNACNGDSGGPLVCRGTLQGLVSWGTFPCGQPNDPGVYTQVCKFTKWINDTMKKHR
HIF activator = HIF pathway transcriptional activation; U2OS HRE-luciferase reporter, luminescence; normalized: DMSO 0%, desferrioxamine 100%; activation, % at 7.5 µM (by protocol); hit rate 0.32% among 300,000;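 active = mean activation of at least 10% of the iron chelator positive control signal, with at least half of replicates also reaching 10%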
proKLK7 act conf = confirmation of human kallikrein-7 zymogen activators | shares compounds with KLK7 zymogen act | purified proKLK7, EDANS-DABCYL substrate fluorescence; scaled: vehicle 0, mature enzyme 100 | activation, % at 7 µM | hit rate 68% among 3,200 | AID 686949;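 active = activation, as change over the incubation, above the mean of all tested compounds plus 3 SD, cut at about 13% in these data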
EDANS-DABCYL int = fluorescence interference counter-screen for KLK7 activators. shares compounds with KLK7 zymogen act. EDANS-DABCYL substrate fluorescence interference, no enzyme, 4 h; solvent 0%, active enzyme control 100%. activation, % at 7 µM. hit rate 80% among 3,200. AID 686952;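 active = activation above the all-compound mean plus 3 SD, ignoring values outside control-based bounds, cut at about 4.8% in these data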;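 note: value is the 4 h activation minus the activation read at time zero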
EDANS interf = optically interferes with EDANS-DABCYL fluorescence, kallikrein-7 activator counter-screen; shares compounds with KLK7 zymogen act; EDANS-DABCYL peptide fluorescence interference, no enzyme; EC50, µM; hit rate 20% among 250;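 active = compounds that raise the fluorescence signal in this interference counterscreen, with EC50 at or below 10 µM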;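 note: intact quenched peptide substrate alone read at 355 nm excitation and 520 nm emission; signal is fluorescence gain from T0 to T4 after four hours at room temperature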
An asterisk follows results filed as active; . = no result shown. Compounds with a hit are over-represented: about 1.3% of the library has one in this group of screens.

SMILES	NPR2 activator	NPR1 activator	KLK7 zymogen act	HIF activator	proKLK7 act conf	EDANS-DABCYL int	others
O=c1c2ccccc2[nH]c2ccccc12	-4.2	3.2	17.4*	0.5	17.3*	24.3*
CC(=O)c1ccc(N2CCN(S(=O)(=O)c3cc4c(cc3C)NC(=O)CO4)CC2)cc1	-2.0	-7.8	20.3*	0.0	11.5	8.1*
c1ccc2c(c1)CCN(C1=Nc3cccc4cccc1c34)C2	-3.5	2.0	14.1*	.	6.6	8.2*
CCC[C@H]1[C@@H](NC(=O)c2cccc(N(C)C)c2)CC[C@@]23CCCN2C(=O)CCC[C@@H]13	-2.5	-1.1	.	.	.	.
COC(=O)[C@@]12CCCCC3=C1N(CCC3)C(=O)[C@H]2CC(=O)NCCCN1CCCC1=O	-2.4	-3.9	0.1	.	.	.
CCOC(=O)Cc1nc(N2CCN(C=O)CC2)c2c(C)c(C(=O)OCC)sc2n1	4.2	-0.5	1.1	.	.	.
COc1ccc(C(=O)Nc2ccccc2C(N)=O)cc1	-6.4	3.1	-0.3	0.2	.	.
CCOC(=O)c1c(C)oc2ccc(O)c(CN3CCCCC3)c12	-4.1	-4.0	0.1	.	.	.
O=c1c2cc(N3CCOCC3)ccc2[nH]c(=S)n1CCCN1CCCCCC1	-3.9	1.3	103.7*	0.3	44.0*	40.8*
CN1[C@H](Cc2ccccc2)COc2cc(N3CCCC3)ccc2S1(=O)=O	-11.2	3.3	0.3	.	.	.
CCN(C(=O)COC(=O)c1cc2ccccc2cc1O)C1CCS(=O)(=O)C1 (stereo not given)	-4.8	-3.2	9.2	1.9	.	.
Nc1ccc2nc(-c3ccccn3)[nH]c2c1	7.5	-6.2	-1.2	1.1	.	.
O=C1C(=O)N(Cc2ccncc2)C(c2cccc(O)c2)/C1=C(\O)c1ccc2c(c1)OCCO2 (stereo not given)	2.4	7.2	15.4*	0.8	5.7	7.4*
Cc1cccc(-c2nnc(SCc3cccc4ccccc34)n2-c2ccc(Cl)cc2)c1	-9.4	-24.0	0.5	.	.	.
O=C(c1cc(-c2cccs2)nc2ccccc12)N1CCN(CCO)CC1	7.3	4.6	14.0*	.	22.3*	14.1*	EDANS interf=>69.5
O=c1[nH]c2ccc(S(=O)(=O)N3CCCC3)cc2o1	-5.8	-0.3	-0.5	.	.	.
O=C(CSc1nc2ccccc2nc1N1CCCC1)N1CCN(c2cccc(C(F)(F)F)c2)CC1	6.6	-1.7	0.2	.	.	.
CCCc1cc(=O)oc2c3c(cc(OCC(=O)NCc4ccncc4)c12)OC(C)(C)CC3	-7.6	-9.7	-6.8	0.3	.	.
CCCCOC(=O)Oc1ccc2c(=O)c(Oc3cccc(C)c3)coc2c1	-0.9	11.4	43.0*	0.6	84.6*	65.5*	EDANS interf=8.22*
COC(=O)[C@H](CC(C)C)N(Cc1cn(Cc2ccccc2)nn1)S(=O)(=O)c1ccc(F)cc1Br	-1.9	-0.4	0.5	.	.	.
CC(=O)Nc1cc2c(ccc3ccccc32)oc1=O	-4.7	-3.5	23.2*	0.0	47.8*	56.6*
C[C@H]1[C@@H](OC(=O)Nc2ccccc2F)CC[C@@]23CCCN2C(=O)CCC[C@@H]13	-1.9	-3.3	.	.	.	.
Cc1cccn2c(=O)c3cc(C(N)=S)c(=N)n(CCCN4CCOCC4)c3nc12	-1.0	14.0	10.0	-0.2	.	.
CNc1cncc(-c2cc(OC)c(OC)c(OC)c2)n1	-4.0	-0.4	24.6*	.	16.5*	21.7*
Cc1ccccc1-c1nc2ccccc2[nH]1	-4.2	-0.8	0.2	1.9	.	.
SMILES	NPR2 activator	NPR1 activator	KLK7 zymogen act	HIF activator	proKLK7 act conf	EDANS-DABCYL int	others
CCOC(=O)Cn1c(C(F)(F)F)nc2nc(Cl)c(Cl)nc21	-3.0	-3.3	33.7*	.	8.4	7.1*
COc1cc(OC)c2c(C)cc(=O)oc2c1	-0.7	0.0	32.4*	-0.8	37.7*	48.0*
COc1cccc(O[C@H]2C=C[C@@H](c3ccccc3)O[C@@H]2CO)c1	0.3	-3.4	0.1	.	.	.
O=C(O)CCCNC(=O)CC1S/C(=N/N=C/c2ccccc2O)NC1=O (stereo not given)	-4.8	2.5	24.6*	0.1	27.3*	34.3*
O=C1CCCc2ccccc2N1Cc1ccc(F)cc1	.	.	-0.3	41.7*	.	.
Cc1cc(-c2nc3ncccc3o2)ccc1N	-3.7	3.8	40.2*	3.5	66.9*	67.3*
N#CCC[C@H]1CC[C@]2(CCCN(Cc3ccccc3)C2)O1	-6.6	-1.9	-0.6	.	.	.
CS(=O)(=O)c1ccc(Nc2nc(C(N)Cc3ccc(F)cc3)cs2)cc1 (stereo not given)	2.1	-4.8	0.3	.	.	.
CCOC(=O)[C@@]12CN(C(=O)OC(C)(C)C)CC=C1N(Cc1ccc(OC)cc1)C(=O)[C@H]2CC(=O)NCc1cccc2ccccc12	-2.1	2.2	0.1	.	.	.
O=S1(=O)C=CCN1Cc1cn(Cc2ccc(Cl)cc2)nn1	-1.0	6.2	-0.5	.	.	.
COc1ccccc1Oc1c(C)oc2c(CN3CCN(CCO)CC3)c(O)ccc2c1=O	4.4	1.9	115.8*	-0.8	66.4*	70.0*
C[C@H]1[C@H](N(Cc2cccs2)Cc2cccs2)CC[C@@]23CCCN2C(=O)CCC[C@@H]13	-10.2	-7.3	.	.	.	.
COC(=O)[C@]12C[C@H](CC(=O)NCCC(C)C)C(=O)N(Cc3cccc4ccccc34)C1=C[C@H](C(C)(C)C)O[C@@H]2C	-11.6	-3.3	-0.1	.	.	.
C[C@H]1[C@@H](OC(=O)Nc2ccc(Br)cc2)CC[C@@]23CCCN2C(=O)CCC[C@@H]13	-14.4	-8.6	.	.	.	.
CCOC(=O)c1cc2c(=O)n3ccccc3nc2n(Cc2ccc(Cl)cc2)c1=N	-1.2	2.7	-0.4	.	.	.
Cc1ccnc(N2C(=O)c3cccc4c([N+](=O)[O-])ccc(c34)C2=O)c1	.	.	-0.4	1.7	.	.
CCN1c2ccccc2-c2nc3ccccc3n2C1c1ccccn1 (stereo not given)	-2.7	-1.2	21.1*	-0.6	28.5*	-7.5	EDANS interf=>69.5
Cc1cccc(N2C(=O)CC(N(O)c3ccccc3)C2=O)c1 (stereo not given)	-2.3	-1.3	273.7*	2.1	348.8*	365.8*
CCOC(=O)c1cc2c(=O)n3ccccc3nc2n(CC2CCCO2)c1=NC(C)=O (stereo not given)	-1.5	7.5	80.2*	-0.1	64.1*	67.5*
COC(=O)Nc1nnc(-c2ccccc2OC)s1	-7.7	0.9	-12.5	1.8	.	.
Cc1cc(Nc2cccc(Cl)c2)nc(-c2ccccc2O)n1	-1.9	3.4	264.7*	-0.6	77.0*	105.0*
CC(=O)N1CC2(NC(=O)c3ccccc3N2)c2ccccc21 (stereo not given)	-0.5	-1.3	19.1*	-0.1	16.6*	18.1*
